In the supplement of paper PMC7595190:

Legend:
Assay in all cases: CellTox Green cytotoxicity fluorescence relative to DMSO vehicle (fold of vehicle RFU); higher = more cell death (loss of membrane integrity), active = 2 or more
CMK = test system: CMK
Outline: (§1)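 Values are cytotoxicity, read as fluorescence from loss of membrane integrity and expressed as fold of the DMSO vehicle. MV4-11, CMK and Kasumi-1 cells at 4.0 × 10^4 per well received CellTox Green reagent at seeding and single Selleckchem apoptosis library compounds at final 0.01, 0.1 and 1 µM (vehicle 0.1% DMSO). Plates were incubated at 37 °C, 5% CO2 and read at 24, 48 and 72 h.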

Kasumi-1 = test system: Kasumi-1
Outline: as §1

MV4-11 = test system: MV4-11
Outline: as §1

Measured: CellTox Green cytotoxicity fluorescence

Cc1nn(C)c(COc2ccc(N3CCN(S(=O)(=O)N(C)C)CC3)cc2)c1-c1cccc2c(CCCOc3cccc4ccccc34)c(C(=O)O)n(CCN3CCOCC3)c12
inactive: CMK; 0.01 µM, 24 h 0.996 | CMK; 0.01 µM, 48 h 1 | CMK; 0.01 µM, 72 h 1 | CMK; 0.1 µM, 24 h 0.995 | CMK; 0.1 µM, 48 h 0.985 | CMK; 0.1 µM, 72 h 0.957 | CMK; 1 µM, 24 h 0.985 | CMK; 1 µM, 48 h 1.01 | CMK; 1 µM, 72 h 0.948 | Kasumi-1; 0.01 µM, 24 h 0.998 | Kasumi-1; 0.01 µM, 48 h 0.981 | Kasumi-1; 0.01 µM, 72 h 0.976 | Kasumi-1; 0.1 µM, 24 h 1.01 | Kasumi-1; 0.1 µM, 48 h 1.03 | Kasumi-1; 0.1 µM, 72 h 1.04 | Kasumi-1; 1 µM, 24 h 0.938 | Kasumi-1; 1 µM, 48 h 1.03 | Kasumi-1; 1 µM, 72 h 1.03 | MV4-11; 0.01 µM, 24 h 0.991 | MV4-11; 0.01 µM, 48 h 0.986 | MV4-11; 0.01 µM, 72 h 0.981 | MV4-11; 0.1 µM, 24 h 1.05 | MV4-11; 0.1 µM, 48 h 1.1 | MV4-11; 0.1 µM, 72 h 1.12 | MV4-11; 1 µM, 24 h 1.15 | MV4-11; 1 µM, 48 h 1.49 | MV4-11; 1 µM, 72 h 1.67

Nc1nc(F)nc2c1ncn2[C@@H]1O[C@H](CO)[C@@H](O)[C@@H]1O [Fludarabine]
inactive: CMK; 0.01 µM, 24 h 1 | CMK; 0.01 µM, 48 h 1 | CMK; 0.01 µM, 72 h 1 | CMK; 0.1 µM, 24 h 0.981 | CMK; 0.1 µM, 48 h 0.982 | CMK; 0.1 µM, 72 h 0.939 | CMK; 1 µM, 24 h 0.976 | CMK; 1 µM, 48 h 0.961 | CMK; 1 µM, 72 h 0.907 | Kasumi-1; 0.01 µM, 24 h 0.951 | Kasumi-1; 0.01 µM, 48 h 0.991 | Kasumi-1; 0.01 µM, 72 h 0.986 | Kasumi-1; 0.1 µM, 24 h 0.99 | Kasumi-1; 0.1 µM, 48 h 0.99 | Kasumi-1; 0.1 µM, 72 h 0.984 | Kasumi-1; 1 µM, 24 h 1.02 | Kasumi-1; 1 µM, 48 h 1.01 | Kasumi-1; 1 µM, 72 h 1.03 | MV4-11; 0.01 µM, 24 h 0.938 | MV4-11; 0.01 µM, 48 h 0.968 | MV4-11; 0.01 µM, 72 h 0.976 | MV4-11; 0.1 µM, 24 h 0.992 | MV4-11; 0.1 µM, 48 h 0.985 | MV4-11; 0.1 µM, 72 h 0.98 | MV4-11; 1 µM, 24 h 0.994 | MV4-11; 1 µM, 48 h 0.984 | MV4-11; 1 µM, 72 h 1.01

CCOC(=O)c1[nH]c2cc(Cl)ccc2c1C(C(=O)NC(C)(C)C)N(C=O)Cc1ccc(Cl)cc1 (configuration not stated)
inactive: CMK; 0.01 µM, 24 h 0.996 | CMK; 0.01 µM, 48 h 0.985 | CMK; 0.01 µM, 72 h 1 | CMK; 0.1 µM, 24 h 0.958 | CMK; 0.1 µM, 48 h 0.958 | CMK; 0.1 µM, 72 h 0.962 | CMK; 1 µM, 24 h 0.96 | CMK; 1 µM, 48 h 0.971 | CMK; 1 µM, 72 h 0.87 | Kasumi-1; 0.01 µM, 24 h 1.06 | Kasumi-1; 0.01 µM, 48 h 1.01 | Kasumi-1; 0.01 µM, 72 h 1 | Kasumi-1; 0.1 µM, 24 h 0.989 | Kasumi-1; 0.1 µM, 48 h 0.982 | Kasumi-1; 0.1 µM, 72 h 1 | Kasumi-1; 1 µM, 24 h 0.977 | Kasumi-1; 1 µM, 48 h 0.971 | Kasumi-1; 1 µM, 72 h 0.97 | MV4-11; 0.01 µM, 24 h 0.983 | MV4-11; 0.01 µM, 48 h 0.965 | MV4-11; 0.01 µM, 72 h 0.957 | MV4-11; 0.1 µM, 24 h 0.989 | MV4-11; 0.1 µM, 48 h 0.983 | MV4-11; 0.1 µM, 72 h 0.985 | MV4-11; 1 µM, 24 h 0.954 | MV4-11; 1 µM, 48 h 0.993 | MV4-11; 1 µM, 72 h 1.02

Nc1cccc2c1C(=O)N(C1CCC(=O)NC1=O)C2=O (configuration not stated) [Pomalidomide]
inactive: CMK; 0.01 µM, 24 h 1 | CMK; 0.01 µM, 48 h 0.988 | CMK; 0.01 µM, 72 h 0.953 | CMK; 0.1 µM, 24 h 1.01 | CMK; 0.1 µM, 48 h 1.01 | CMK; 0.1 µM, 72 h 0.952 | CMK; 1 µM, 24 h 1.03 | CMK; 1 µM, 48 h 1.04 | CMK; 1 µM, 72 h 0.984 | Kasumi-1; 0.01 µM, 24 h 0.992 | Kasumi-1; 0.01 µM, 48 h 0.996 | Kasumi-1; 0.01 µM, 72 h 0.983 | Kasumi-1; 0.1 µM, 24 h 1.01 | Kasumi-1; 0.1 µM, 48 h 0.998 | Kasumi-1; 0.1 µM, 72 h 0.985 | Kasumi-1; 1 µM, 24 h 1.01 | Kasumi-1; 1 µM, 48 h 1.02 | Kasumi-1; 1 µM, 72 h 1 | MV4-11; 0.01 µM, 24 h 0.981 | MV4-11; 0.01 µM, 48 h 0.995 | MV4-11; 0.01 µM, 72 h 0.992 | MV4-11; 0.1 µM, 24 h 1.04 | MV4-11; 0.1 µM, 48 h 1.01 | MV4-11; 0.1 µM, 72 h 0.983 | MV4-11; 1 µM, 24 h 1.01 | MV4-11; 1 µM, 48 h 0.968 | MV4-11; 1 µM, 72 h 0.96

CC(C)c1cc2c(N3CCN(C4=NCC(C)(C)S4)CC3)ncnc2s1 [MI-3 (Menin-MLL Inhibitor)]
inactive: CMK; 0.01 µM, 24 h 0.943 | CMK; 0.01 µM, 48 h 0.954 | CMK; 0.01 µM, 72 h 0.984 | CMK; 0.1 µM, 24 h 0.923 | CMK; 0.1 µM, 48 h 0.941 | CMK; 0.1 µM, 72 h 0.923 | Kasumi-1; 0.01 µM, 24 h 0.955 | Kasumi-1; 0.01 µM, 48 h 0.967 | Kasumi-1; 0.01 µM, 72 h 0.974 | Kasumi-1; 0.1 µM, 24 h 0.987 | Kasumi-1; 0.1 µM, 48 h 1.01 | Kasumi-1; 0.1 µM, 72 h 0.966

O=C1C(=O)N(Cc2ccc(Cl)c(Cl)c2)c2ccccc21 [Apoptosis Activator 2]
inactive: CMK; 0.01 µM, 24 h 1.01 | CMK; 0.01 µM, 48 h 1.02 | CMK; 0.01 µM, 72 h 1.01 | CMK; 0.1 µM, 24 h 1.03 | CMK; 0.1 µM, 48 h 1.04 | CMK; 0.1 µM, 72 h 1.02 | CMK; 1 µM, 24 h 0.981 | CMK; 1 µM, 48 h 1.01 | CMK; 1 µM, 72 h 0.986 | Kasumi-1; 0.01 µM, 24 h 0.997 | Kasumi-1; 0.01 µM, 48 h 1 | Kasumi-1; 0.01 µM, 72 h 1.01 | Kasumi-1; 0.1 µM, 24 h 1 | Kasumi-1; 0.1 µM, 48 h 0.985 | Kasumi-1; 0.1 µM, 72 h 0.971 | Kasumi-1; 1 µM, 24 h 1.02 | Kasumi-1; 1 µM, 48 h 1.04 | Kasumi-1; 1 µM, 72 h 1.04 | MV4-11; 0.01 µM, 24 h 0.971 | MV4-11; 0.01 µM, 48 h 0.978 | MV4-11; 0.01 µM, 72 h 0.98 | MV4-11; 0.1 µM, 24 h 1.02 | MV4-11; 0.1 µM, 48 h 1.03 | MV4-11; 0.1 µM, 72 h 1.02 | MV4-11; 1 µM, 24 h 1.02 | MV4-11; 1 µM, 48 h 1.13 | MV4-11; 1 µM, 72 h 1.13
